A number with no mark means an inactive call.
Test system: HCC1569
Experiment: H1.0 immunofluorescence intensity relative to DMSO (% of DMSO); higher = stronger H1.0 induction, active = 140 or more
Conditions: concentration: 10 µM; 24 h
Procedure, shortened: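 H1.0 nuclear intensity or cell number is stated as percent of the plate control, based on the median of replicates, and HCC1569 values were smoothed for positional effects. These came from HCC1569 and TDF cells treated with compounds at 10 µM for 24 h at 37 °C in triplicate, then fixed in 3.7% formaldehyde and stained with a rabbit anti-H1.0 antibody, an AlexaFluor 647 secondary and DAPI.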
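Further: TDF is a line of transformed human dermal fibroblasts of mesenchymal origin.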

SMILES	H1.0 immunofluorescence intensity
CCCCCC=CCC=CCCCCCCCC(=O)NCCO [Anandamide (18:2,n-6)]	94.4
Cl.Oc1ccc2c3c1OC1C(O)CCC4(O)C(C2)N(CC2CCC2)CCC314 (centres undefined) [Nalbuphine hydrochloride]	88.2
CC(=O)NC1CN2CCC(O)C2C(O)C1O (centres undefined) [6-Acetamido-6-deoxy-castanospermine]	87.4
CC1CC(C)C(=O)C(C(O)CC2CC(=O)NC(=O)C2)C1 (centres undefined) [Cycloheximide]	139
COc1ccc(-n2nc(C(F)(F)F)cc2-c2ccc(Cl)cc2)cc1	90.3
CN(C)Cc1c[nH]c2ccccc12 [Gramine]	83
CN1CC[C@@]2(C)c3cc(OC(=O)Nc4ccccc4)ccc3N(C)[C@@H]12	102
O=P([O-])(O)C(Cl)(Cl)P(=O)([O-])O.[Na+].[Na+] [Clodronic acid]	96.4
CN(C)C(=O)Oc1cccc([N+](C)(C)C)c1.COS(=O)(=O)[O-]	98.3
